Assay results published in PubChem BioAssay.
Active and inactive are the calls of the source.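 Rule for the calls, unless noted: active = visually confirmed hit in the image check and inhibition above 20%; inconclusive = visually confirmed hit but inhibition not above 20%; inactive = no visual hit in the image check.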

What was measured:
[1] = inhibitors of TNFa-induced NFkB p65 translocation, primary screen, imaging, HUVEC, MLSMR starter and 10KST1 sets (AID 438;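 active = inhibition above 20% together with a positive visual image hit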;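 note: compound added about 3h40 before a 20 min TNFalpha stimulation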;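 for inhibition: signal is the nuclear over cytoplasmic p65 intensity ratio per well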); details: HUVEC TNFa-induced p65 nuclear translocation; cell count: measured here: nuclei count (cytotoxicity indicator), at 2.08 µM; inhibition: at 2 µM, stronger effect = higher value, 0% TNFa-plus-vehicle, 100% no-TNFa wells
[2] = inhibitors of mutant huntingtin aggregation, primary screen, imaging, exon1htt(103Q)mCFP cells, high-content imaging (AID 483;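 active = visual image review flags a hit and inhibition of aggregation exceeds 20%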;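 note: compound exposure lasted 3 days before fixation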;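 for nuclei count: percent of the per-plate median nuclei count of sample wells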); details: exon1htt(103Q)mCFP cell line, aggregate imaging, at 2 µM; inhibition of aggregation: stronger effect = higher value; nuclei count: measured here: cell count, toxicity
[3] = inhibitors of E-selectin induction by TNFa, primary screen, imaging, HUVEC, immunofluorescence, MLSMR starter and 10KST1 sets (AID 487); details: HUVEC TNFalpha-induced E-selectin immunofluorescence imaging, at 2 µM; inhibition: stronger effect = higher value; nuclei count: measured here: cell number, toxicity;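 for inhibition: signal is fraction of cell area covered by stained E-selectin grains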;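 for nuclei count: 100% = median nuclei count of all wells on the same plate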
[4] = molecular target: Voltage-gated potassium channel subunit beta-2 (Rattus norvegicus) (UniProt P62483); experiment: KvBeta enzyme negative modulators, primary screen, biochemical, NADPH fluorescence (AID 622;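 active = fluorescence slope higher than the sample average by over 3 SD, cut at about -0.22 in these data, passing the limit was not always enough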;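 note: slope of raw intensity against log time taken from 70 to 1610 s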); details: recombinant KvBeta, 4-cyanobenzaldehyde reduction, at 10 µM, stronger effect = higher value
[5] = molecular target: Voltage-gated potassium channel subunit beta-2 (Rattus norvegicus) (UniProt P62483); experiment: KvBeta positive modulators, primary screen, biochemical, NADPH fluorescence (AID 623;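 active = NADPH fluorescence slope more negative than the mean of all samples by about 3 SD, 99.7% confidence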;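 note: fluorescence intensity change per second fitted from 20 to 320 s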); details: Recombinant KvBeta, NADPH fluorescence decrease slope, 10 min; at 10 µM; stronger effect = lower value
[6] = molecular target: Alpha-2C adrenergic receptor (Homo sapiens) (UniProt P18825); experiment: modulators of alpha2C/GIRK thallium flux, primary screen, cell-based, HEK293 alpha2C/GIRK1/2 (AID 624;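 active = fluorescence slope after compound addition differing from the mean of all screened samples at 99.7% confidence, in either direction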;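 note: slope of fluorescence ratio to pre-addition baseline per second over 15 to 24 s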); details: thallium flux BTC fluorescence, at 10 µM, actives lie on both sides
[7] = inhibitors of Sendai virus-induced IRF3 signaling, primary screen, TLR/RLR signaling modifier project, cell-based, Sendai virus stimulus, luciferase, 10K MLSCN set (AID 602276;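 active = inhibition at or above 50% at 10 µM; inactive = inhibition below 50%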;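 note: firefly luciferase from ISG56 promoter only with Renilla not read in this screen; 0% = Sendai virus plus DMSO and 100% = medium plus DMSO without virus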); details: HEK293 RL24 IRF3 luciferase reporter, at 10 µM, stronger effect = higher value
[8] = inhibitors of poly I:C-induced TLR3 signaling, primary screen, cell-based, poly I:C stimulus, luciferase, 10K MLSCN set (AID 602277;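 active = inhibition of the reporter signal at or above 50%; inactive = inhibition below 50%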); details: HEK293-TLR3 RL24 IRF3 luciferase reporter, at 10 µM, stronger effect = higher value

Chain of Voltage-gated potassium channel subunit beta-2 (Rattus norvegicus) (P62483 whole entry, looked up): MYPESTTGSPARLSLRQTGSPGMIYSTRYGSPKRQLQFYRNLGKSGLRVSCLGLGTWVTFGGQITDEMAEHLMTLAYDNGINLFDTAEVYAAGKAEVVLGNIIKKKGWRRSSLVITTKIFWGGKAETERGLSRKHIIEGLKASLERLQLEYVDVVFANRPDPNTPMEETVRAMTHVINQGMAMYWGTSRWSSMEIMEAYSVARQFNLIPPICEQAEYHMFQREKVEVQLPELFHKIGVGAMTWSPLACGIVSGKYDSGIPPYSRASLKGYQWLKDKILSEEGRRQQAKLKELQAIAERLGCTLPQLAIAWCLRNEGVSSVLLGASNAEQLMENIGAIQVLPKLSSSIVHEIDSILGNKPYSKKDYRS
Chain of Alpha-2C adrenergic receptor (Homo sapiens) (P18825 whole entry, looked up): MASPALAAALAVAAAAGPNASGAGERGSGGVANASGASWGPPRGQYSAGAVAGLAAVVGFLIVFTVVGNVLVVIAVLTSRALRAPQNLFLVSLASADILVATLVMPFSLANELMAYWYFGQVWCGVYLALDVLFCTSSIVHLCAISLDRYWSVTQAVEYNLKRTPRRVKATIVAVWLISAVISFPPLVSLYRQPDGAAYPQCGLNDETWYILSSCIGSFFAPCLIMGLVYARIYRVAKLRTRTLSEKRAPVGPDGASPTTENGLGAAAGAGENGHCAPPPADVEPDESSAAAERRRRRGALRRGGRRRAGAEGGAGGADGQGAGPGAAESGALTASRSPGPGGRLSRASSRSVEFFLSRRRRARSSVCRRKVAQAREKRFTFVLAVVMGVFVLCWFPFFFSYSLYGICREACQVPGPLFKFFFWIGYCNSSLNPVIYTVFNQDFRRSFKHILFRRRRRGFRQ

| Structure (SMILES) | cell count [1] | inhibition [1] | inhibition of aggregation [2] | nuclei count [2] | inhibition [3] | nuclei count [3] | fluorescence slope [4] | NADPH fluorescence slope [5] | slope [6] | inhibition [7] | inhibition [8] |
| --- | --- | --- | --- | --- | --- | --- | --- | --- | --- | --- | --- |
| c1ccc(-c2ccc(-c3ccccn3)nn2)nc1 | 231 | 11.2% (inactive) | -2.4% (inactive) | 67.7% | -48.9% (inactive) | 121% | -0.419 (inactive) | -1.3e-05 (inactive) | 0.00636 (inactive) | 7.62% (inactive) | 70.6% (active) |
| COc1cccc(C(c2nnnn2CCc2ccccc2)N2CCN(c3ccccc3)CC2)c1OC (stereo not given) | 605 | -23.5% (inactive) | -19.6% (inactive) | 94.9% | 48.8% (inactive) | 91.6% | -0.516 (inactive) | -3e-06 (inactive) | 0.00514 (inactive) | 18.8% (inactive) | 10.1% (inactive) |
| Cc1c(NC(=O)C(C)OC(=O)c2cc3c4ccccc4n(C)c3s2)c(=O)n(-c2ccccc2)n1C (stereo not given) | 405 | -1.3% (inactive) | -35.1% (inactive) | 67.6% | -1.3% (inactive) | 107% | -0.481 (inactive) | -3.8e-06 (inactive) | 0.0038 (inactive) | 25.6% (inactive) | 34.4% (inactive) |
| CCCN(CC1CC1)C(=O)Nc1ccccc1C | 693 | -11.6% (inactive) | 9.8% (inactive) | 101% | -32.9% (inactive) | 103% | -0.529 (inactive) | 3.7e-05 (inactive) | 0.00657 (inactive) | -4.1% (inactive) | -19% (inactive) |
| CCOc1cccc(-c2nnc3sc(COc4ccc(OC)cc4)nn23)c1 | 534 | 7.7% (inactive) | -2.2% (inactive) | 95.7% | -93.7% (inactive) | 118% | -0.433 (inactive) | -3.1e-05 (inactive) | 0.00731 (inactive) | 7.6% (inactive) | 17.6% (inactive) |
| O=C1CN(C(=O)COC(=O)c2ccccc2NC(=O)c2ccco2)c2ccccc2N1 | 271 | -3.3% (inactive) | 7.3% (inactive) | 108% | -31% (inactive) | 123% | -0.507 (inactive) | -8.2e-05 (inactive) | 0.00572 (inactive) | 8.42% (inactive) | -17.5% (inactive) |
| CCCCc1c(O)nc(N2CCN(Cc3ccccc3)CC2)[nH]c1=O | 402 | -2.5% (inactive) | 9.1% (inactive) | 97.1% | -61% (inactive) | 101% | -0.343 (inactive) | -4.3e-05 (inactive) | 0.0053 (inactive) | 12.1% (inactive) | 13.6% (inactive) |
| Cc1cc(C)nc(SCc2csc(N)n2)n1 | 338 | -3.6% (inactive) | -3.1% (inactive) | 81.8% | -56.8% (inactive) | 100% | -0.347 (inactive) | -4.2e-05 (inactive) | 0.00565 (inactive) | -0.264% (inactive) | -2.76% (inactive) |
| COc1ccc(N2CCN(Cc3nc4ccccc4c(=O)[nH]3)CC2)cc1 | 683 | -4.7% (inactive) | -13.4% (inactive) | 119% | -72.3% (inactive) | 112% | -0.607 (inactive) | -3.1e-07 (inactive) | 0.00376 (inactive) | 10.6% (inactive) | -9.48% (inactive) |
| COC(=O)c1ccc(CNC(=O)CSc2nc3sc(C)c(C)c3c(=O)n2C)o1 | 319 | 3.3% (inactive) | 12.1% (inactive) | 94.6% | 5.6% (inactive) | 95.6% | -0.434 (inactive) | -4e-05 (inactive) | 0.00252 (inactive) | -0.162% (inactive) | 29.6% (inactive) |
| COCCN(C(=O)CCC(=O)Nc1ccccn1)C(C(=O)NC1CCCC1)c1ccc(OC)cc1 (stereo not given) | 528 | -26.5% (inactive) | 16.1% (inactive) | 105% | -44.5% (inactive) | 92% | -0.395 (inactive) | -9e-05 (inactive) | 0.00514 (inactive) | 1.15% (inactive) | 23.2% (inactive) |
| O=C(Nc1ccc2snnc2c1)N1CCN(c2ccccc2)CC1 | 454 | 1.6% (inactive) | 0.7% (inactive) | 101% | 0.3% (inactive) | 117% | -0.425 (inactive) | 7.2e-06 (inactive) | 0.00518 (inactive) | 4.94% (inactive) | -57.8% (inactive) |
| Cc1ccc(C)c(NC(=O)CC(NCCCN2CCOCC2)C(=O)O)c1 (stereo not given) | 494 | -13.6% (inactive) | 2.6% (inactive) | 71.5% | -34.4% (inactive) | 81.2% | -0.512 (inactive) | 3.9e-05 (inactive) | 0.00589 (inactive) | 19.6% (inactive) | 20.7% (inactive) |
| COC(=O)C1(C)NC(c2cccs2)C2C(=O)N(c3ccccc3F)C(=O)C21 (stereo not given) | 334 | 2.8% (inactive) | -16.9% (inactive) | 101% | -24.7% (inactive) | 119% | -0.52 (inactive) | 2.7e-06 (inactive) | 0.00503 (inactive) | -3.44% (inactive) | -0.188% (inactive) |
| CC(C)(C)OC(=O)N1CCCC1C(=O)N1CCc2ccccc21 (stereo not given) | 411 | 5.6% (inactive) | -0.3% (inactive) | 103% | -19.6% (inactive) | 104% | -0.614 (inactive) | -1.2e-06 (inactive) | 0.00514 (inactive) | 10.9% (inactive) | 33.9% (inactive) |
| COc1ccc(CCn2c(C)cc(C(=O)CSc3nnnn3C)c2C)cc1 | 441 | -1.5% (inactive) | -14.4% (inactive) | 131% | -45.2% (inactive) | 110% | -0.412 (inactive) | 4.6e-05 (inactive) | 0.00361 (inactive) | 0.703% (inactive) | -19.8% (inactive) |
| Cc1noc(C(=O)Nc2ccc3c(c2)OCO3)c1Cl | 763 | 0% (inactive) | -14.1% (inactive) | 129% | -40.9% (inactive) | 108% | -0.419 (inactive) | -6.4e-05 (inactive) | 0.00438 (inactive) | -21.3% (inactive) | -27.6% (inactive) |
| CCC(C)(C)n1nnnc1C(c1cc2cc(OC)ccc2[nH]c1=O)N1CCc2ccccc21 (stereo not given) | 411 | -18.4% (inactive) | 9.8% (inactive) | 100% | -14.8% (inactive) | 116% | -0.592 (inactive) | -4.5e-05 (inactive) | 0.0033 (inactive) | 14.9% (inactive) | 29.5% (inactive) |
| CCN(CC)CCN1C(=O)C(O)=C(C(=O)c2cccs2)C1c1ccc(C)o1 (stereo not given) | 343 | 12.4% (inactive) | -10.4% (inactive) | 91.9% | -153% (inactive) | 111% | -0.411 (inactive) | -3.6e-05 (inactive) | 0.00478 (inactive) | 2.4% (inactive) | -5.17% (inactive) |
| Cc1ccc(S(=O)(=O)Cc2ccc(C(=O)N3CCN(Cc4ccccc4)CC3)o2)cc1 | 760 | -9.8% (inactive) | -10.9% (inactive) | 101% | -76.2% (inactive) | 118% | -0.569 (inactive) | -1.3e-05 (inactive) | 0.00635 (inactive) | 10.7% (inactive) | 37.2% (inactive) |
| COc1cccc(-c2nc3n(n2)C(c2cccs2)C(C(=O)Nc2cccnc2)=C(C)N3)c1 (stereo not given) | 735 | -20.1% (inactive) | 30.4% (inactive) | 111% | -65.8% (inactive) | 113% | -0.365 (inactive) | 1.9e-05 (inactive) | 0.00588 (inactive) | 22.3% (inactive) | 32.8% (inactive) |
| O=C(CSc1nnnn1-c1ccc(Cl)cc1)NC(=O)Nc1ccc2c(c1)OCCO2 | 336 | 5.6% (inactive) | 19.6% (inactive) | 84.7% | -86.5% (inactive) | 120% | -0.429 (inactive) | -3.6e-05 (inactive) | 0.00808 (inactive) | -24.8% (inactive) | -57% (inactive) |
| Cc1cc(C(=O)COC(=O)C2COc3ccccc3O2)c(C)n1CC1CCCO1 (stereo not given) | 460 | 0.5% (inactive) | 19.3% (inactive) | 81.4% | -126% (inactive) | 119% | -0.373 (inactive) | -4.2e-05 (inactive) | 0.00612 (inactive) | 6.89% (inactive) | 22.4% (inactive) |
| CCOC(=O)C(C)n1cnc2c(nnn2Cc2ccc(C)cc2)c1=O (stereo not given) | 618 | -3.7% (inactive) | 6% (inactive) | 91.7% | -1.8% (inactive) | 86.9% | -0.503 (inactive) | -0.000137 (inactive) | 0.00481 (inactive) | 16.6% (inactive) | 20.1% (inactive) |
| Cc1noc(C)c1COC(=O)c1ccccc1Oc1ccccc1 | 583 | -25.6% (inactive) | -12% (inactive) | 106% | -22.7% (inactive) | 146% | -0.627 (inactive) | -3.8e-07 (inactive) | 0.00533 (inactive) | 4.67% (inactive) | 22.4% (inactive) |
